# Compounds with a hit are over-represented: about 2.7% of the library has one in this group of screens.
# HepG2 viability = counter-screen for TGF-b inhibitors: cytotoxicity in HepG2 cells. Potency, µM (top dose mostly 46.1 µM), most hits filed as cytotoxic. AID 588856. HepG2 CAGA-GFP viability, ATP luminescence, 18 h. hit rate 0.76% among 410,000
#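 HepG2 CAGA-GFP cells (1000/well, DMEM with 1% FBS) received compound, then TGF-beta at 500 pg/mL final, and were incubated 18 hours at 37 degrees C. Viability was read by CellTiter-Glo luminescence. Media-only wells were set as complete cell-killing and DMSO as no toxicity.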
# ALOX12 inh = inhibitors of human 12S-lipoxygenase ALOX12; Potency, µM (top dose mostly 108 µM), usual class: inhibitors; hit rate 1.1% among 580,000; P18054; purified 12hLO, xylenol orange hydroperoxide absorbance
# Target sequence (P18054 whole entry, looked up): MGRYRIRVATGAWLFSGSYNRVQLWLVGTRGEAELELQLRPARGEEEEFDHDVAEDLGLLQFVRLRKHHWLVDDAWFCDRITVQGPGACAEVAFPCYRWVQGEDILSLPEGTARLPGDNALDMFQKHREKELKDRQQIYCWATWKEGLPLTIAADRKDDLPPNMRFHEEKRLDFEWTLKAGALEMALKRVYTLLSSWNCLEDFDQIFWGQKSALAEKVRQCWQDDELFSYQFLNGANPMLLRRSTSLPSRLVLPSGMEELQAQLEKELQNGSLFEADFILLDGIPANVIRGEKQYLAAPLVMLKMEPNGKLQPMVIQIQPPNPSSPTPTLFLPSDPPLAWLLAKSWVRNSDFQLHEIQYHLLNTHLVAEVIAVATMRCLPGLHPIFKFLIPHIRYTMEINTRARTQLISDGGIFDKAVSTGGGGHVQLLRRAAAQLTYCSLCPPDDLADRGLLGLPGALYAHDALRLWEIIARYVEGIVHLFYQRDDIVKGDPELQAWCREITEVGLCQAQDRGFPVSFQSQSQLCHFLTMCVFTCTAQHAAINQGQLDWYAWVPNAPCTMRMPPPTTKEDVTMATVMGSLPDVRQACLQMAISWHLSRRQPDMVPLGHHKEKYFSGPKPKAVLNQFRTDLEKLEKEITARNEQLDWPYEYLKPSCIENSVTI
#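 Purified human 12hLO (150 nM final) in 25 mM Hepes, 0.01% Triton X-100, pH 7.0 was preincubated 15 min at room temperature with compound. Then 40 uM arachidonic acid was added, 30 min. Hydroperoxide was read by Fe-XO absorbance ratio 573/405 nm.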
# ATXN2 expr inh = ATXN2 expression inhibition. HEK-293 ATXN2-luciferase reporter, luminescence, 24 h. Potency, µM (series often up to 57 µM), hits mostly inhibitors. hit rate 0.72% among 360,000. AID 1745845; further: nearly all actives have a fitted effect of over 55% in size
#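 qHTS (up to 57 uM final) was run with 24 h compound exposure of reporter cells at 37 °C. Each well was multiplexed: SteadyGlo luminescence measured ATXN2-luciferase expression after a fluorogenic Gly-Phe-AFC viability readout (25 uM final).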
# TGFb SMAD3 inh = blocks TGF-b signaling; hit rate 1.2% among 410,000; Potency, µM (top dose mostly 46.1 µM), actives largely listed as inhibitors; AID 588855; HepG2 CAGA-GFP TGF-b/SMAD3 reporter, GFP fluorescence, 18 h; TGF-beta stimulated, 500 pg/mL final; further: nearly all actives have a fitted effect of over 65% in size
#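 GFP signal (ex488/em500-530) from TGF-beta-stimulated HEPG2 CAGA-GFP cells, 500 pg/mL final, 18 h at 37 degrees C in DMEM plus 1% FBS, normalized to unstimulated and DMSO-stimulated controls.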
# S2 tox = viability counter-screen for ATXN expression inhibitors; S2 cells (HEK-293 line with an ATXN2-luciferase reporter) viability, CellTiter-Fluor protease fluorescence, 24 h; Potency, µM (series often up to 56.7 µM), actives largely listed as cytotoxic; hit rate 0.49% among 400,000; AID 651635; further: nearly all actives have a fitted effect of over 40% in size
# A number is an active result; n = inactive; u = inconclusive; x = not tested or not shown; ! = a repeat was not active; [ ] = remark or other dose. The call rests on the fitted dose curve; in most records, active means well fitted curve in the direction sought with a large enough effect; inconclusive means small, poorly fitted or top-dose-only effect, or another doubt; inactive means no such curve, though single readings can be large; an effect the other way counts as inactive or inconclusive.
SMILES,HepG2 viability,ALOX12 inh,ATXN2 expr inh,TGFb SMAD3 inh,S2 tox
CCOC(=O)C1=C(CN2CCN(c3ccc(C)cc3C)CC2)NC(=O)NC1c1ccc(OC)cc1 (stereo not given),n,45µM,x,n,x
CCOc1ccc(CNC(=O)c2ncoc2-c2ccc(C)s2)cc1OC,x,n,x,x,x
COc1cc(OC)c2c(-c3cccc(-c4ccc(OC)c(OC)c4)c3)cc(=O)oc2c1,n,n,n,u,n
S=C(NCc1ccc(Cl)cc1)NC1CCCC1,x,40µM,x,x,x
COc1ccc(CC(=O)Nc2ccc3nc(Nc4cccc(Cl)c4)cc(C)c3c2)cc1,n,u,u,u,n
COc1cccc(NC(=S)NNC(=O)C(C)n2nc(C)c([N+](=O)[O-])c2C)c1 (stereo not given),n,n,n,n,n
COc1ccc2nc(NC(=S)N(C)C)sc2c1,n,7.9µM,n,u,n
O=C(CSc1nnc2c(n1)[nH]c1ccc(F)cc12)Nc1ccccc1F,n,n,n,n,n
C/C(CCc1oc2ccc(C)cc2c1-c1ccc(C)o1)=N\O,x,40µM!,x,x,x
CN(C)CCCNC(=O)/C(=C\c1ccc(-c2ccc(Br)cc2)o1)NC(=O)c1ccccc1,11µM,n,u,u,n
Cc1[nH]c(I)c(C)c1C=O,x,14µM,x,x,x
Cc1ccc(N/N=C/c2ccc(N3CCOCC3)cc2)cc1C,n,8.91µM,n,n,n
COc1cc(O)oc1C=Nc1ccc(C(=O)O)cc1,14µM,n,n[11.3 µM],n,n
CN1C(=O)c2ccccc2NC1c1cc2ccccc2[nH]c1=O (stereo not given),x,7.1µM,x,x,x
CCOC(=O)c1c(-c2ccc(C)cc2)csc1NC(=O)c1ccc(N2C(=O)CCC2=O)cc1,n,n,n,n,n
Cc1ccn2c(Nc3ccc4c(c3)OCO4)c(-c3ccccn3)nc2c1,n,n,u,u,u
O=C(COc1ccc([N+](=O)[O-])cc1)Nc1ccccc1N1CCCC1,n,n,x,n,n
Cc1ccc(OCCN(C)C(=O)COc2ccc3c(C)cc(=O)oc3c2)cc1,x,n,x,x,x
C#CCC(Cc1cnc2nc(N)nc(N)c2n1)c1ccc(C(=O)N[C@@H](CCC(=O)O)C(=O)O)cc1 (stereo not given in full),x,n,0.544µM,x,u
CCn1cc(Br)c(C(=O)Nc2cc(C(F)(F)F)ccc2Cl)n1,x,n,x,x,x
COc1ccc(NC(=O)Cn2cccc2-c2nc(-c3ccc4c(c3)OCO4)no2)cc1,x,n,x,x,x
Oc1ccc(Nc2nc3ccccc3nc2Nc2ccc(O)cc2)cc1,n,x,u,11µM,u
CCn1nc(-c2ccc(C)c(S(=O)(=O)NCc3ccccc3C)c2)c2c(c1=O)CCCC2,x,n,x,x,x
O=C(Nc1nn[nH]n1)c1cccc(S(=O)(=O)N2CCCCCC2)c1,x,10µM,x,x,x
Cc1ccc(C(=O)C(OC(=O)c2ccco2)c2ccccc2)cc1C (stereo not given),x,n,x,x,x
SMILES,HepG2 viability,ALOX12 inh,ATXN2 expr inh,TGFb SMAD3 inh,S2 tox
C=CCOC(=O)C(=O)/C=C/c1ccc2c(c1)Cc1ccccc1-2,n,14µM,n,n,n
COc1ccc(S(=O)(=O)c2c(C)c(C)n(C3CCCC3)c2NC(C)=O)cc1,x,n,x,x,x
CCC(=O)N1CCN(c2nc3c(s2)CC(C(=O)Nc2ccc(OC)c(F)c2)CC3)CC1 (stereo not given),x,25µM,x,x,x
Cc1ccc(S(=O)(=O)Oc2ccc3c(C(F)(F)F)cc(=O)oc3c2)cc1,x,n,x,x,x
CCCNC(=O)c1ccc2c(=O)c(O)c(-c3ccc(F)cc3)[nH]c2c1,n,x,u,u,n
COc1ccc(OCC(O)CNCCOc2ccccc2OC)c(C(C)(C)C)c1 (stereo not given),n,u,x,13µM,x
Clc1ccccc1OCCCn1ccnc1,n,0.35µM,n,n,n
Cc1nn2c(c1-c1ccccc1C(C)C)N(C(=O)Cc1ccccn1)CCC2,x,n,x,x,x
CC(C)=CCC/C(C)=C/CNC(=O)C[C@H]1C[C@H](C(=O)N2CCOCC2)[C@@]2(C)c3[nH]c4cc(-c5ccco5)ccc4c3CCN2C1=O,n,x,u,13µM,x
CCCCCS(=O)(=O)c1oc(-c2cccs2)nc1S(=O)(=O)c1ccc(C)cc1,n,u,x,7.9µM,x
O=C(c1ccccc1)c1nn(-c2ccc(Cl)cc2)c(=O)cc1C(F)(F)F,n,n,11.2µM,u,u
COc1ccc([C@H]2CC(=O)C[C@@H](CCn3cc(-c4ccccc4)nn3)O2)cc1,x,10µM,n,x,n
CC1CCN(C(=S)NC(=O)c2ccc(C(C)(C)C)cc2)CC1,n,32µM,n,n,n
OC1CCCN(Cc2ccc3ccc4cccc5ccc2c3c45)C1 (stereo not given),n,u,u,20µM,u
S=c1[nH]nc(-c2ccncc2)n1Cc1ccco1,n,u,n,n,u
O=S(=O)(c1ccccc1)N1CCN(c2ccnc3cc(Cl)ccc23)CC1,n,n,12.6µM,u,u
CCc1ccccc1NC(=O)c1nc(-c2ccccc2)oc1C,x,n,x,x,x
COC(=O)c1ccc(-n2c(C)cc(C(=O)CSc3cccc[n+]3[O-])c2C)cc1,n,n,n,n,u
COc1ccc(Cl)cc1NC(=O)N1CCC2(CC1)N=C(c1ccc(C(C)(C)C)cc1)C(=O)N2,x,n,x,x,x
O=C(Nc1ccccc1Cl)Nc1c(N2CCCC2)c2ccccc2oc1=O,x,n,x,x,x
CCCCn1c(O)c(/C=C/C=C/C=Nc2ccccc2)sc1=S,n,12.6µM,n,u,n
Cc1ccc(NC(=O)C[n+]2ccn(C3=C([O-])c4ccccc4C3=O)c2)cc1,n,n,n,n,n
COc1ccc(NC(=O)c2cc3cc(Br)ccc3[nH]2)cc1,x,n,x,x,x
CCC(=O)NCCCCCCNC(=O)CC,n,n,n,n,n
COc1ccc(S(=O)(=O)N2CCC(Oc3ncccc3C(=O)N3CCOCC3)C2)cc1 (stereo not given),x,n,x,x,x
SMILES,HepG2 viability,ALOX12 inh,ATXN2 expr inh,TGFb SMAD3 inh,S2 tox
CCOc1ccc2c(=O)c(-c3ccccc3OC)c(C(F)(F)F)oc2c1,x,n,x,x,x
CC[C@H](C(=O)[C@H](C)[C@H](O)[C@H](C)CCc1ccc(C)c(O)c1C(=O)O)[C@H]1O[C@](CC)([C@@H]2CC[C@@](O)(CC)[C@H](C)O2)C[C@H]1C,x,x,x,x,11µM
Cc1cccc(C)c1NC(=O)CSc1nc(CN(C)C)nc2ccccc12,x,n,x,x,x
Cc1cc(=O)oc2cc(OCC(=O)NCC3(N(C)C)CCCCCC3)ccc12,x,n,x,x,x
Cc1cccc[n+]1CCCCCCCCCC[n+]1ccccc1C,n,14µM!,n[11.3 µM],u,u
Cc1ccccc1-c1nnc(SCC(=O)Nc2nnc(-c3ccccc3)o2)n1C,x,n,x,x,x
Cc1cc2cc(CNC(=S)Nc3cccc(Br)c3)ccc2[nH]1,x,28µM,x,x,x
O=C1C=CC(=C(c2ccc(O)cc2)c2ccc(O)cc2)C=C1,10µM,u,u,u,16µM
CCC(NC(=O)Nc1nnc(C(F)(F)F)s1)(C(F)(F)F)C(F)(F)F,n,n,8.91µM,u,x
Cc1cc(C(=O)CSc2ncnc3ccccc23)c(C)n1C1CC1,n,16µM!,n,n,n
CCSc1nc2c(c(=O)[nH]c(=O)n2C)n1C/C=C(/C)Cl,7.1µM,n,n,n,n
Fc1ccc(Nc2ccnc(-c3ccc4c(c3)OCO4)n2)cc1,x,18µM,x,x,x

# Screening data as filed in PubChem.
